Assay results as given in PubChem BioAssay AID902 (National Center for Advancing Translational Sciences (NCATS), 2007).
The whole screen tested about 130,000 compounds, of which about 1,900 (1.5%) were called active. About 5% were inconclusive and are not listed. The call rests on the fitted dose curve; in most records, active means well fitted cell-killing curve with a large enough effect; inconclusive means small, poorly fitted or top-dose-only effect; inactive means no such curve, though single readings can be large or run the other way. Many of the other results were omitted from the sample, so actives are more common in it than they were.

experiment: qHTS Screen for Compounds that Selectively Target Cancer Cells with p53 Mutations: Cytotoxicity of p53ts Cells at the Nonpermissive Temperature; settings: H1299-p53A138V viability at 39C, ATP luminescence, 24 h; series mostly up to 46.1 µM; activity change, negative = cell killing: at the top concentration; further: nearly all actives have a fitted effect of over 55% in size
Source text: NIH Chemical Genomics Center [NCGC] NIH Molecular Libraries Screening Centers Network [MLSCN] MLSCN Grant: 1 X01 MH079844-01 Assay Submitter (PI): Dr. SUN, YI, University of Michigan NCGC Assay Overview: Synthetic Lethal Screen for Compounds to Kill Cancer Cells with p53 Mutation. Tumor suppressor gene p53 serves as a major cellular barrier against tumorigenesis. […] The goal of this screening is to identify small molecule probes that selectively kill cancer cells with mutations in p53. This screening was carried out using two lines of H1299 lung cancer cells. The H1299-p53 A138V line express a temperature sensitive p53 mutant (p53ts) in which the mutant p53 protein (A138V) is in the mutant confirmation when grown at 39C (the nonpermissive temperature) and in the wild type conformation when grown at 32C (the permissive temperature). A H1299-neo line (p53 null) grown at both 39C and 32C were used as counter-screens to filter out false positive associated with temperature shifting. The small molecular compounds that selectively target mutant p53-containing cancer cells were selected as candidate probes for further study. A cytotoxicity assay based on the measurement of ATP contents in cells was used in this screen. Concentration-responses of all the compounds in the library collection were determined in qHTS using the cell lines and temperature conditions as above.
NCGC Assay Protocol Summary: Both the H1299-p53A138V and H1299-neo cell lines were provided by Dr.Yi Sun, a PI at the University Michigan. The cells were maintained and cultured at 37C. The resuspended frozen cells were used to plate the cells in the 1536-well assay plates at a density of 600 cells per well in 5 ul medium. The assay plates with the cells were incubated at 37C for 16 to 30 hours before the experiments. The library compounds in DMSO solution were added to the cells in assay plates and incubated 24 hours at 39C (for mutant p53 conformation) or 32C (for normal p53 conformation as control). An ATP_lite assay kit (PerkinElmer) was used to determine the cell viability. Tomaxifen (100uM) was used as the positive control for cell killing. Data were normalized to the controls for basal activity (DMSO only) and 100% killing (100uM tamoxifen). AC50 values were determined from concentration-response data modeled with the standard Hill equation. P53 assay protocol: 1. Reagent; 5 uL H1299-p53A138V or H1299-neo cell cells/well 2. Time; overnight; 37C incubation 3. Compounds; 23 nL; 5.9 nM to 46 uM 4. Controls; 23 nL; Tamoxifen 100 uM 5. Time; 24 hr; 39C incubation 6. Reagent; 3 uL; ATP_Lite reagent 7. Time; 20 min; Room Temperature 8. Detection; Luminescence; Viewlux plate reader Keywords: p53, synthetic lethal, cancer, cell viability, cytotoxicity, H1299 cell line, luminescence, MLSMR, MLSCN, NIH Roadmap, qHTS, NCGC
On the % scale 0 is the no-effect control and ±100 the full control effect; potency means the concentration at half of the fitted maximal effect.

Structure (SMILES) | Potency | activity change, negative = cell killing
CN(C)C(=O)Oc1cc(OC(=O)N(C)C)cc(C(O)CNC(C)(C)C)c1 (stereo not given) | – | -8.98% (inactive)
CCN1C[C@]2(C)CC[C@H](O)[C@@]34[C@@H]5CC6[C@@H](OC)C[C@@](O)([C@@H]5[C@@H]6O)[C@H](C[C@@H]23)[C@H]14 | – | 1.08% [at 20.6 µM] (inactive)
CCN(CC)CCn1ncc2c(N)ncnc21 | – | -0.868% [at 9.22 µM] (inactive)
N#Cc1c(Cl)c(Cl)c(Cl)c(C#N)c1Cl | 6.31 µM (active) | –
CC(C)(Cc1c[nH]c2ccc(Cl)cc12)NCCOc1ccccc1OCC1CC1 | 25.1 µM (active) | –
CC(C)Oc1ccc(NC(=O)c2cc3ccccc3o2)cc1 | 6.31 µM (active) | –
C[C@@]12CCC3C(CC[C@@H]4CC(O)CC[C@@]34C)C1CCC2O (stereo not given in full) | – | 7.74% (inactive)
COc1ccc(C2Oc3c(I)c(OC)cc(OC)c3CC2O)cc1OC (stereo not given) | – | -12.1% (inactive)
Cn1cc(/C=C/c2nc3ccccc3c(=O)n2-c2ccccc2)c2ccccc21 | – | 1.73% (inactive)
COc1cc2c(cc1OC)[C@@H]1C(=O)c3ccc(O)c(CC=C(C)C)c3OC1CO2 (stereo not given in full) | – | -2.98% (inactive)
O=C(N/N=C/c1c(O)n(Cc2ccccc2)c(=O)[nH]c1=O)c1ccccc1 | – | -16% (inactive)
c1csc(CN2CC3(CCNCC3)C2)n1 | – | 7% (inactive)
C[C@@]1([C@@H](NP(=O)(c2ccccc2)c2ccccc2)c2ccccc2)C[C@H]1CCO | – | -4.77% (inactive)
CC[C@@](O)(C(=O)O)c1cc2n(c(=O)c1CO)Cc1cc3ccccc3nc1-2 | – | 11.1% [at 9.22 µM] (inactive)
Clc1ccc(C(c2ccc(Cl)cc2)n2cc[n+](C[C@@H](OCc3ccc(Cl)cc3Cl)c3ccc(Cl)cc3Cl)c2)cc1 | 15.8 µM (active) | –
Cc1cccc(Cn2cccc(C(=O)Nc3ccc4c(c3)OCCO4)c2=O)c1 | – | -14.4% (inactive)
Cn1c(O)c(C=NCCN2CCNCC2)c(=O)n(C)c1=O | – | 22.6% (inactive)
CC(C)(c1ccc(OC[C@@H]2CO2)cc1)c1ccc(OC[C@H]2CO2)cc1 | 12.6 µM (active) | –
CC(C)(O)/C=C\C(=O)[C@](C)(O)[C@H]1[C@H](O)C[C@]2(C)[C@@H]3CC=C4[C@@H](C=C(O)C(=O)C4(C)C)[C@]3(C)C(=O)C[C@@]12C | – | -1.33% [at 9.22 µM] (inactive)
COc1cc(C(c2c(O)c3ccccc3oc2=O)c2c(C)n(C)n(-c3ccccc3)c2=O)ccc1O (stereo not given) | – | 21.9% (inactive)

Structure (SMILES) | Potency | activity change, negative = cell killing
O=C1C2CCN(CC2)C1(CO)CO | inactive | –
NCCc1c[nH]c2ccc(O)cc12 | inactive | –
O=C(NC(c1ccc(Cl)cc1)P(=O)(Oc1ccccc1)Oc1ccccc1)OCc1ccccc1 (stereo not given) | – | 10.7% (inactive)
Clc1ccc([C@@H]2C[C@H]3CC[C@@H]2N3)cn1 | – | -3.71% (inactive)
C=CCSSCC=C | – | -2.47% (inactive)
COc1ccc(NC(=O)Nc2cccc3cccnc23)cc1 | 15.8 µM (active) | –
Cc1ccc(-n2c(/C=C/c3cccc(C(F)(F)F)c3)nc3ccccc3c2=O)cc1 | – | -23.3% (inactive)
Cc1nnc(NC(=O)c2cccn(Cc3cccc(F)c3)c2=O)s1 | – | -3.63% (inactive)
CCC(C)C(=O)O[C@@H]1C[C@@]2(C)C(c3ccoc3)OC(=O)CC23OC2(C)O[C@@]14[C@@]1(C)C(CC(=O)OC)C5(C)CC1(O)C(O)(C5OC(=O)C1(C)OC1C)C(OC(C)=O)[C@@]34O2 (stereo not given in full) | – | 0.427% (inactive)
Cc1ccc(N2C(=O)NC(=O)C(CCc3ccncc3)(Cc3cccc(Cl)c3Cl)C2=O)cc1 (stereo not given) | – | 31.4% (inactive)
CCCCN1C2CCC1CC(OC(c1ccc(F)cc1)c1ccc(F)cc1)C2 (stereo not given) | 12.6 µM (active) | –
CC(=O)OC1C2CCC3C1(CC(O)[C@@]1(O)[C@@H](CC(O)C1(C)C)[C@]3(C)O)C[C@@]2(C)O (stereo not given in full) | – | -10.4% (inactive)
O=C(Nc1ccc(Cl)cc1C(=O)c1ccccc1)c1cc(Cl)cc(Cl)c1 | – | -11.9% (inactive)
C[C@]12CC[C@H](O)C[C@@H]1CC[C@H]1[C@H]2CC[C@]2(C)C(=O)CC[C@@H]12 | inactive | –
CN1C2CC3CC1C(O3)C2O (stereo not given) | – | 9.45% (inactive)
Fc1ccc(C(OCCN2CCN(C/C=C\c3ccccc3)CC2)c2ccc(F)cc2)cc1 | 31.6 µM (active) | –
CC[C@@H]1CN2CC[C@@H]1C[C@H]2[C@H](O)c1ccnc2ccc(OC)cc12 | – | -2.09% (inactive)
C/C(=C\C=C/[C@@H](C)C(=O)O)[C@H]1CN[C@H](C(=O)O)[C@@H]1CC(=O)O | – | -2.1% (inactive)
CCN(CC)c1ccc(C2C(C(N)=O)=C(C)Nc3nc(SCc4ccccc4)nn32)cc1 (stereo not given) | – | 26.9% (inactive)
CC1=CC(=O)C2=C(C)C[C@H](O)[C@H]3[C@H](C)C(=O)O[C@@H]3C12 (stereo not given in full) | – | 3.03% (inactive)
